CSC inhib = cancer stem cell inhibition; cancer stem cell-like cells viability, luminescence; inhibition, % at 7.5 µM; 1.1% of 300,000 active; AID 2717; in the data active means inhibition above about 75%; tested in HMLE shEcad cells
Beta apoptosis = blocks beta cell apoptosis | protection from apoptosis, % (concentration not given with the values) | 0.8% of 300,000 active | AID 435005 | INS-1E cytokine-induced death, ATP luminescence, 48 h; percent of positive-control rescue, neutral wells zero;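 active means Every replicate reaches about 75%, or at least half do and their mean reaches it too, limit read from the data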;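 further: higher means more ATP so stronger rescue from cytokine killing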
Mdm2 MdmX PPI = inhibitors of human Mdm2/MdmX interaction. O15151+Q00987. SaOS-2 split-luciferase Mdm2/MdmX complementation, luminescence. inhibition, % at 8 µM. 3% of 330,000 active;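 active means inhibition of at least 50% at 8 µM in the primary screen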
Target sequence (O15151 whole entry, looked up): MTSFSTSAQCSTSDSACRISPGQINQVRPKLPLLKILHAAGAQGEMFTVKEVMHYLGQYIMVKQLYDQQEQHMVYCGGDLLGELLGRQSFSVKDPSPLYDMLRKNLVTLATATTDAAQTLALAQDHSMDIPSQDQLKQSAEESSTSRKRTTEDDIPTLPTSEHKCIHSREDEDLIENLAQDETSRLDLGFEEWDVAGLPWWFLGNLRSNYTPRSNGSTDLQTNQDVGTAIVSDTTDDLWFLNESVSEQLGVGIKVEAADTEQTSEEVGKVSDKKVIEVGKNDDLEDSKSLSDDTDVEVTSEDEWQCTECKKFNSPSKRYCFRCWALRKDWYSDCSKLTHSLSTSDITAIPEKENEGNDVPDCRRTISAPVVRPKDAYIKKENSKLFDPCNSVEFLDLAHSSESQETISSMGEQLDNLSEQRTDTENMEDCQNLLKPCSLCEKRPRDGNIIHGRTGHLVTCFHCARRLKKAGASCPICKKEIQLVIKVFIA
Target sequence (Q00987 whole entry, looked up): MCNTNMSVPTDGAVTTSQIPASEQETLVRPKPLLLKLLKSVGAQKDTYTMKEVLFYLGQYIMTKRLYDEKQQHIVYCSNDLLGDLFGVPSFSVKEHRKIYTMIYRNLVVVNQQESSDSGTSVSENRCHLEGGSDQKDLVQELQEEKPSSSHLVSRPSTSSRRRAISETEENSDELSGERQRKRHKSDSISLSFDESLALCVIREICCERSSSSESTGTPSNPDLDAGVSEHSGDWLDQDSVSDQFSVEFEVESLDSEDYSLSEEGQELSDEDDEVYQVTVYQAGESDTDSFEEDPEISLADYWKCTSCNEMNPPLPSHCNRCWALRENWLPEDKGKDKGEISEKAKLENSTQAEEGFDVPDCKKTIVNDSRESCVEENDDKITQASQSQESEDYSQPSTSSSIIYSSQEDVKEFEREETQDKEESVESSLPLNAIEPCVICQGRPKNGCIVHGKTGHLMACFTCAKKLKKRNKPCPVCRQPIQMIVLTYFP
MPTP block = inhibitors of mitochondrial permeability transition pore; isolated mouse mitochondria, Ca2+ swelling absorbance, 30 min; inhibition, % at 10 µM; 1.4% of 360,000 active; AID 602449;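 active means inhibition of 50% or more, scaled per plate between neutral and stimulator controls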
Gli-Sufu block = Gli-Sufu pathway antagonism. Sufu-KO-LIGHT fibroblasts, Gli luciferase reporter luminescence. inhibition, % at 5 µM. 0.74% of 340,000 active. AID 588413;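 active means inhibition above about 55%, limit read from the data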
NR3A LBD binder = modulates the human NR3A ligand-binding domain; NR3A LBD differential scanning fluorimetry, Tm shift; 0% = protein alone, 100% = glycine-bound protein; Tm shift relative to glycine control, % at 25 µM; 2.5% of 340,000 active;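 active means melting temperature shift of at least 10% of the positive control shift, at one fixed dose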
Mdm2-MdmX conf = confirmation of human Mdm2/MdmX interaction inhibitors | Mdm2-MdmX binding, luminescent assay | inhibition, % at 8 µM | shares compounds with Mdm2 MdmX PPI | 55% of 10,000 active; in the data active means inhibition above about 40%
Full FLuc ctr = inhibits full-length luciferase, flagging false Mdm2/MdmX hits; shares compounds with Mdm2 MdmX PPI; SaOS-2 full-length luciferase counterscreen, luminescence; inhibition, % at 8 µM; 77% of 6,200 active; AID 504607;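 active means mean inhibition at 8 µM reaching about 37%, which flags the compound as non-specific, limit read from the data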;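 further: p53-null SaOS-2 cells with luciferase driven by a doxycycline-inducible promoter; compound on cells about two nights before reading with doxycycline added after day one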
Gli-Sufu confirm = Gli-SUFU antagonism confirmation, single concentration. AID 602428. 40% of 2,500 active. shares compounds with Gli-Sufu block. inhibition, % at 5 µM. Sufu-KO-LIGHT cells, Gli luciferase reporter, luminescence;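 active means mean inhibition at 5 µM reaching about 45%, limit read from the data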
Gli cytotox = cytotoxicity counter-screen for Gli-SUFU antagonists. cytotoxicity, % at 5 µM. Sufu-KO-LIGHT cells cytotoxicity, ATP luminescence. 32% of 2,500 active. AID 651994. shares compounds with Gli-Sufu block;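 active means mean cytotoxicity at 5 µM above about 25%, limit read from the data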;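 further: cells exposed to compound overnight for roughly 16 to 18 hours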
Wnt3a counter = Wnt3a reporter inhibition counter-screen; shares compounds with Gli-Sufu block; Wnt-LIGHT cells, Wnt3a-driven luciferase reporter, luminescence; inhibition, % at 6.25 µM; 20% of 2,500 active; AID 651995;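 active means mean inhibition above about 25%, limit read from the data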
Rh123 counter = membrane potential counter-screen of mitochondrial pore inhibitors | shares compounds with MPTP block | 78% of 5,000 active | inhibition, % at 10 µM | isolated mitochondria, Rhodamine 123 fluorescence; in the data active means inhibition above about 22%
Of the large screens only hits and unclear results are named; the others gave an inactive call (follow-up assays come after a bar, where shown). Compounds with a hit are over-represented: about 6.6% of the library has one in this group of screens.

O=C(O)CN1C(=O)C2(OCCCO2)c2ccccc21	none
COc1ccc(-c2[nH]c(-c3ccc(C)cc3)nc2SCC(=O)Nc2nccs2)cc1	none (no result: CSC inhib, Beta apoptosis)
CCCc1cc(=O)oc2cc(OC3CCCCC3=O)ccc12 (centres undefined)	none
C=CCOc1ccccc1CN1CCC(Oc2cc(C(=O)NC3CC3)ccc2OC)CC1	none (no result: CSC inhib)
Oc1ccc(Cl)cc1Cc1cc(Cl)ccc1O	CSC inhib 114.4, Mdm2 MdmX PPI 87.2, MPTP block 86.4, NR3A LBD binder 17.2 | Mdm2-MdmX conf 60.1 | Full FLuc ctr 48.4 | Rh123 counter 86.5
O=C(CC[C@H]1O[C@@H](n2cnc3c(NC(=O)c4ccccc4)ncnc32)[C@H](O)[C@@H]1O)NCc1nc2ccccc2[nH]1	none (no result: CSC inhib, Beta apoptosis, Mdm2 MdmX PPI, Gli-Sufu block, NR3A LBD binder)
Cc1ccc(/C=N/c2sc3c(c2C(N)=O)CCCC3)o1	none
CC(=O)Nc1ccc(NC(=O)C(=O)c2cn(CC(=O)N3CCCC3)c3ccccc23)cc1	none
CCCc1cc(=O)oc2cc(C)cc(OCC(=O)N3CCC(C(=O)O)CC3)c12	none (no result: Beta apoptosis) | Gli-Sufu confirm inactive | Gli cytotox inactive | Wnt3a counter inactive
COc1ccc(N2CCN(c3ncnc4c3[nH]c3ccccc34)CC2)cc1	Beta apoptosis 102, MPTP block 79, Gli-Sufu block 71 | Gli-Sufu confirm 80 | Gli cytotox inactive | Wnt3a counter inactive | Rh123 counter 107
CCCCCCCn1c(=N)n(CC(=O)c2ccco2)c2ccccc21	Mdm2 MdmX PPI 63.1, MPTP block 82.9 | Mdm2-MdmX conf inactive | Rh123 counter 40.6
COc1ccc(NC(=O)c2oc3ccccc3c2NC(=O)c2ccco2)cc1	none (no result: CSC inhib)
CC(C(=O)Nc1ccc(Cl)cc1)N1C(=O)NC2(CCCC2)C1=O (centres undefined)	none
CCOC(=O)c1sc(=S)n(C)c1NC(=O)c1ccc(C(C)(C)C)cc1	Mdm2 MdmX PPI 61.0, MPTP block 75.0 | Mdm2-MdmX conf inactive | Rh123 counter 88.5
COc1ccc(C(=O)/C(C#N)=N/Nc2ccc([N+](=O)[O-])cc2)cc1	Beta apoptosis 107.1, Mdm2 MdmX PPI 89.5, MPTP block 99.9, Gli-Sufu block 68.9, NR3A LBD binder 16.9 | Mdm2-MdmX conf 91.8 | Full FLuc ctr 51.5 | Rh123 counter 86.5
O=C(Nc1cc(Cl)ccc1-n1cncn1)c1ccco1	none
NS(=O)(=O)c1ccc(NC(=O)CSc2ccccc2)cc1	none
CCCCCCc1cc2cc(S(=O)(=O)c3ccc(F)c(Cl)c3)c(=O)oc2cc1O	Mdm2 MdmX PPI 98, MPTP block 79, NR3A LBD binder 33 | Mdm2-MdmX conf 92 | Full FLuc ctr inactive | Rh123 counter 86
CC(C)(C)NC(=S)N/N=C/c1cc(Br)c(O)c(Br)c1	none
CN(C(=O)COc1ccccc1C(=O)NCCOc1ccccc1)c1ccccc1	Mdm2 MdmX PPI 84.6, MPTP block 51.4, Gli-Sufu block 68.5 | Mdm2-MdmX conf 95.5 | Full FLuc ctr 40.5 | Gli-Sufu confirm 65.9 | Gli cytotox 43.0 | Wnt3a counter inactive | Rh123 counter 31.5
CCC(=O)c1ccccc1OCCCN1CCC(Cc2ccccc2)CC1	MPTP block 69 | Gli-Sufu confirm inactive | Gli cytotox 33 | Wnt3a counter inactive | Rh123 counter 60
CSc1nc(N)nc2c1ncn2CC(=O)N1CCN(Cc2c(C)cc(C)cc2C)CC1	Beta apoptosis 100, MPTP block 86 (no result: CSC inhib) | Gli-Sufu confirm 62 | Gli cytotox 27 | Wnt3a counter 44 | Rh123 counter 77
CSc1nc2c(c(C(F)(F)F)n1)CC(C)CC2 (centres undefined)	Gli-Sufu block 99 | Gli-Sufu confirm inactive | Gli cytotox inactive | Wnt3a counter inactive
NC(=O)c1ccc(N2CCCCC2)c(N2C(=O)C3CC=CCC3C2=O)c1 (centres undefined)	none | Gli-Sufu confirm inactive | Gli cytotox inactive | Wnt3a counter inactive
COc1cccc(NC(=O)CCCOc2cc(=O)n(C)c3ccccc23)c1	none
COc1ccc2oc(=O)c(C(=O)Nc3ccccc3O)cc2c1	none
CC(NC(=O)c1cc(Br)ccc1Cl)c1ccccc1 (centres undefined)	none
Nc1nc2ncccc2cc1C(=O)NC1CCCCC1	none (no result: CSC inhib, Beta apoptosis, Mdm2 MdmX PPI, Gli-Sufu block, NR3A LBD binder)
O=C(Nc1cc(C(F)(F)F)cc(C(F)(F)F)c1)Nc1cnn(-c2ccc([N+](=O)[O-])cc2)c1C(F)(F)F	CSC inhib 101.9, Beta apoptosis 115.7, Mdm2 MdmX PPI 100.3, MPTP block 88.0, Gli-Sufu block 55.3 | Mdm2-MdmX conf 93.3 | Full FLuc ctr 60.0 | Gli-Sufu confirm 74.0 | Gli cytotox inactive | Wnt3a counter inactive | Rh123 counter 63.2
CC(=O)NC(c1ccc(F)c(F)c1)c1nc(-c2cnn(C)c2)cs1 (centres undefined)	none (no result: CSC inhib, Beta apoptosis, Mdm2 MdmX PPI, Gli-Sufu block, NR3A LBD binder)
CCOc1cccc(C(=O)NC(=S)Nc2ccc(N3CCN(CC)CC3)cc2)c1	none
Cc1sc2ncnc(NCc3cccs3)c2c1C	Beta apoptosis 101.0, Mdm2 MdmX PPI 51.8, MPTP block 92.0, Gli-Sufu block 57.5 | Mdm2-MdmX conf inactive | Gli-Sufu confirm 50.2 | Gli cytotox 25.6 | Wnt3a counter inactive | Rh123 counter 91.7
Cc1ccc(NC(=O)CCCc2c[nH]c3ccccc23)nc1	none
Nc1nc(Cl)cc(N2CCC(c3cc(-c4ccc(Cl)cc4)n[nH]3)CC2)n1	Beta apoptosis 104.0, Mdm2 MdmX PPI 83.9, MPTP block 97.9, Gli-Sufu block 73.7, NR3A LBD binder 16.6 | Mdm2-MdmX conf inactive | Gli-Sufu confirm 77.8 | Gli cytotox inactive | Wnt3a counter 68.2 | Rh123 counter 89.9
Cc1ccccc1OCC(=O)Nc1ccccc1C(=O)NC1CC1	none
C=CCNC(=S)N1N=C(c2ccco2)CC1c1ccco1 (centres undefined)	none (no result: CSC inhib, Beta apoptosis, Mdm2 MdmX PPI)
CC1=C([N+](=O)[O-])C(c2ccccc2)C2=C(N1)c1ccccc1C2=O (centres undefined)	Mdm2 MdmX PPI 56.5, MPTP block 87.8 | Mdm2-MdmX conf 63.0 | Full FLuc ctr 79.1 | Rh123 counter 65.3
N#C/C(=C(/O)c1ccc([N+](=O)[O-])s1)c1nc2ccccc2[nH]1	Mdm2 MdmX PPI 89.2, MPTP block 85.4 | Mdm2-MdmX conf 82.9 | Full FLuc ctr 68.2 | Gli-Sufu confirm 59.3 | Gli cytotox inactive | Wnt3a counter 33.0 | Rh123 counter 80.9
CN(Cc1ccccn1)Cc1nc(Cc2ccccc2Cl)no1	none
CC(=O)c1ccc(NC(=S)NCCc2ccc(S(N)(=O)=O)cc2)cc1	none
O=C1/C(=C/c2ccc(O)c([N+](=O)[O-])c2)SC(=S)N1Cc1ccccc1	Mdm2 MdmX PPI 62, MPTP block 73, NR3A LBD binder 498 (no result: CSC inhib) | Mdm2-MdmX conf 45 | Full FLuc ctr 71 | Rh123 counter 55
